# In PubChem BioAssay:
# Active and inactive are the calls of the source. Unless noted, the rule behind the calls is not given here.
# Experiments:
# [1] = resazurin metabolic signal in HepG2 cells – cell-based, resazurin fluorescence, 24 h, PK04 Diversity Set, profiling panel (AID 1172); settings: HepG2 viability, higher = more signal; note: test concentration not given here
# [2] = budding yeast growth changes without added modifier – OD600, strain BY4716, 24 h, basal condition, primary screen (AID 1173); settings: S. cerevisiae BY4716 growth, OD600, 24 h; higher = more signal, called active from +8 up or from −8 down
# [3] = viability profiling in MM1S myeloma cells – cell-based, resazurin fluorescence, basal, 24 h, PK04 Diversity Set, profiling panel (AID 1174); settings: higher = more signal, called active from +8 up or from −8 down;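 note: MM1S multiple myeloma cell line; test concentration not given here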
# [4] = biological target: Dihydroorotate dehydrogenase (quinone), mitochondrial (Plasmodium falciparum (isolate 3D7)) (UniProt Q08210); test: inhibition of P. falciparum DHODH – biochemical, C-terminal His tag, absorbance 600 nm, primary screen (AID 1175); settings: PfDHODH enzyme, DCIP absorbance 600 nm; higher = more signal, called active from +8 up or from −8 down;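 note: recombinant parasite enzyme with a five histidine tag at its C terminus; test concentration not given here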
# Sequence of Dihydroorotate dehydrogenase (quinone), mitochondrial (Plasmodium falciparum (isolate 3D7)) (Q08210 whole entry, looked up): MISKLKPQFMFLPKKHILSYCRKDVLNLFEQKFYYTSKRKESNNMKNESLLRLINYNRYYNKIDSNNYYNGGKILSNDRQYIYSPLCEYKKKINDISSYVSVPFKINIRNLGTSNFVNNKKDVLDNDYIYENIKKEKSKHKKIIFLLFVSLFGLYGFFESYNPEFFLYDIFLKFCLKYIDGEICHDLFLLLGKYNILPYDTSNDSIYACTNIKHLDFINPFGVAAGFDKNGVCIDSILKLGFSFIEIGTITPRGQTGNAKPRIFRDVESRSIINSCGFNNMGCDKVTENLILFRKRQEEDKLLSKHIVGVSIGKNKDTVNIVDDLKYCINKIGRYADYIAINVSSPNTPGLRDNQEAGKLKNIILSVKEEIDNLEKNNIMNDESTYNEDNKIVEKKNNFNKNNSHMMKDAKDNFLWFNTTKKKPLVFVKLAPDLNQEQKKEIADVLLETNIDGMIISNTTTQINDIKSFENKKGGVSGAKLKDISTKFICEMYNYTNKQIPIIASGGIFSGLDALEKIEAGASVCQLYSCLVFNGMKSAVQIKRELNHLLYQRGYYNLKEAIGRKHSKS
# [5] = inhibition of PAO1 biofilm formation – strain PAO1, LB-PBS medium, absorbance 600 nm, primary screen (AID 1176); note: test concentration not given here; settings: P. aeruginosa PAO1 growth/biofilm, A600, 12 h; higher = more signal
# [6] = growth modulation of vineyard yeast isolate – strain RM11-1a, OD600, basal, 24 h, primary screen (AID 1177);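 note: cultures grown under basal conditions with no added stressor; test concentration not given here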; settings: S. cerevisiae RM11-1a growth, OD600, 24 h; higher = more signal, called active from +8 up or from −8 down
# [7] = growth of efflux-deficient E. coli DRC39 – strain DRC39, OD650, 24 h, E. coli filamentation inducers, primary screen (AID 1178);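 note: growth measured as culture turbidity by optical density at 650 nm; test concentration not given here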; settings: E. coli DRC39 acrAB, higher = more signal, called active from +8 up or from −8 down
# [8] = growth of efflux-deficient E. coli DRC39 – strain DRC39, OD650, 48 h, E. coli filamentation inducers, primary screen (AID 1179);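 note: screen aims at cell division blockers that make cells filament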; settings: E. coli DRC39 delta-acrAB growth, higher = more signal, called active from +8 up or from −8 down
# [9] = viability profiling in RPMI8226 myeloma cells – cell-based, resazurin fluorescence, basal, 24 h, PK04 Diversity Set, profiling panel (AID 1180); settings: higher = more signal;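 note: RPMI8826 multiple myeloma cell line at 5000 cells per well; test concentration not given here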
# [10] = biological target: E3 ubiquitin-protein ligase XIAP (Homo sapiens) (UniProt P98170); test: small molecules binding XIAP protein – biophysical, small-molecule microarray, fluorescence 635 nm, primary screen (AID 1181); settings: higher = more signal;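 note: score merges 667 nm emission and signal to noise over triplicate slides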
# Sequence of E3 ubiquitin-protein ligase XIAP (Homo sapiens) (P98170 whole entry, looked up): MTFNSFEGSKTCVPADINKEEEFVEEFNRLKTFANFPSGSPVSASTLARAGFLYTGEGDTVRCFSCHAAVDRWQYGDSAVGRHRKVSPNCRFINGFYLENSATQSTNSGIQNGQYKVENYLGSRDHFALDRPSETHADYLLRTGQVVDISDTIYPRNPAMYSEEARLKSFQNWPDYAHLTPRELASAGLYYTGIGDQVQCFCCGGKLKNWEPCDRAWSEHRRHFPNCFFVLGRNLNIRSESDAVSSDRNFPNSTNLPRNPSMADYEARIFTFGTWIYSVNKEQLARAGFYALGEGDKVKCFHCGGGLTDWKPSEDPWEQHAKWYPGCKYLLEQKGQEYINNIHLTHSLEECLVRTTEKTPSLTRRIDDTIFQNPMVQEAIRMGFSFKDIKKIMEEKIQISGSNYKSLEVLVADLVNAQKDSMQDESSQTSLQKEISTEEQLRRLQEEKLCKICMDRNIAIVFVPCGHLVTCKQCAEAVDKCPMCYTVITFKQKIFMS
SMILES,z-score [1],z-score [2],z-score [3],composite z-score [4],z-score [5],z-score [6],z-score [7],z-score [8],z-score [9],composite z-score [10]
COC(=O)[C@@]1(Cc2ccc(F)cc2)[C@H]2c3cc(C(=O)N4CCCC4)n(Cc4ccc(C(F)(F)F)nc4)c3C[C@H]2CN1C(=O)c1ccccc1,-0.213,1.12 (inactive),-1.23 (inactive),-0.456 (inactive),-0.691 (inactive),1.09 (inactive),-0.83 (inactive),0.0871 (inactive),-1.11,0.153
C=CCNC(=O)[C@@H]1[C@H]2C(=O)O[C@H](c3ccccc3)[C@H](c3ccccc3)N2[C@H](c2ccc(OCCO)cc2)[C@@]12C(=O)Nc1ccc(C#CCNC(N)=O)cc12,-0.0448,1.23 (inactive),-0.286 (inactive),-0.157 (inactive),1.18 (inactive),1.06 (inactive),0.0047 (inactive),-0.568 (inactive),0.671,0.129
COc1ccc([Si](C)(C)[C@@H]2[C@@H](CC(=O)N3Cc4ccccc4C[C@H]3CO)O[C@]3(C(=O)N(Cc4ccc(I)cc4)c4ccccc43)[C@H]2C)cc1,0.454,-0.0671 (inactive),-1 (inactive),0.312 (inactive),0.662 (inactive),2.33 (inactive),0.101 (inactive),-0.092 (inactive),-0.336,0.262
COC(=O)C(CC#Cc1ccc2c(c1)[C@]1(C(=O)N2)[C@H](c2ccc(OCCO)cc2)N2[C@H](c3ccccc3)[C@H](c3ccccc3)OC(=O)[C@H]2[C@@H]1C(N)=O)C(=O)OC,-0.156,1.17 (inactive),-0.551 (inactive),-1.24 (inactive),2.88 (inactive),2.32 (inactive),0.448 (inactive),0.287 (inactive),-1.43,0.13
C=C(CCCC)/C(=C/C[C@@H](OC(C)=O)c1ccc(OCCO)cc1)c1cc(C(=O)OC)ccc1OC,0.353,-0.107 (inactive),-1.36 (inactive),-2.64 (inactive),0.862 (inactive),-0.319 (inactive),0.173 (inactive),0.107 (inactive),-0.808,-0.0274
COC(=O)[C@@]1(Cc2ccc(F)cc2)[C@H]2c3cc(C(=O)N(C)C)n(Cc4cccc5ccccc45)c3C[C@H]2CN1C(=O)c1ccccc1,-0.488,1.91 (inactive),-1.32 (inactive),-0.0341 (inactive),1.75 (inactive),1.75 (inactive),-0.609 (inactive),-0.707 (inactive),-1.04,1.6
C[C@]12C(=O)N(CCO)[C@@H]3C(=O)N(c4ccc(Cl)cc4)CC=CC31O[C@@H]1/C=C\CCCOC(=O)C12 (stereo not given in full),-0.561,0.13 (inactive),-0.562 (inactive),-0.141 (inactive),-0.481 (inactive),0.556 (inactive),-1.18 (inactive),-1.25 (inactive),-0.184,-0.0746
COC(=O)[C@]1(Cc2ccccc2CN=[N+]=[N-])N=C(c2ccc(OCCCO)cc2)O[C@@H]1c1ccccc1N=[N+]=[N-],-2,1.09 (inactive),-4.02 (inactive),-0.123 (inactive),1.06 (inactive),1.77 (inactive),1.74 (inactive),0.918 (inactive),-6.89,-0.188
COCCOC(=O)N1C(=O)[C@@]2(c3cc(C#CCNC(N)=O)ccc31)[C@H](C(=O)N1CCN(c3ncccn3)CC1)[C@H]1C(=O)O[C@H](c3ccccc3)[C@H](c3ccccc3)N1[C@@H]2c1ccc(O)cc1,-0.203,-0.171 (inactive),0.0034 (inactive),0.386 (inactive),1.13 (inactive),-0.34 (inactive),0.589 (inactive),1.15 (inactive),0.436,-0.0129
C=CCN1C(=O)[C@]2(O[C@H](CCO)[C@@H]([Si](C)(C)c3ccc(OC)cc3)[C@@H]2C)c2cc(N3C(=O)c4ccccc4Oc4ccccc43)ccc21,-5.91,0.84 (inactive),-8.74 (active),1.11 (inactive),0.106 (inactive),4.06 (inactive),0.229 (inactive),-0.757 (inactive),-6.28,-0.138
O=C1O[C@H](c2ccccc2)[C@H](c2ccccc2)N2[C@H]1[C@@H](C(=O)N1CCN(c3ncccn3)CC1)[C@]1(C(=O)Nc3ccc(C#CC4(O)CCCCCC4)cc31)[C@H]2c1ccc(O)cc1,0.596,-0.436 (inactive),0.776 (inactive),0.0991 (inactive),1.05 (inactive),1.82 (inactive),0.851 (inactive),1.31 (inactive),0.995,-0.0663
COc1c(C)cc(-c2nc(-c3ccccc3)c3c(c2C)CO[Si]3(C(C)C)C(C)C)cc1C,1.16,0.709 (inactive),0.032 (inactive),0.08 (inactive),0.845 (inactive),-0.0161 (inactive),0.187 (inactive),0.135 (inactive),0.199,0.53
CC(C)(C)OC(=O)CC[C@@]1(C(N)=O)N=C(c2ccc(OCCCO)cc2)O[C@@H]1c1ccccc1CN=[N+]=[N-],0.372,-0.0901 (inactive),-0.599 (inactive),-1 (inactive),0.122 (inactive),0.0861 (inactive),-0.0622 (inactive),0.131 (inactive),-0.17,0.119
CC(C)[Si](C#Cc1ccccc1)(O[C@H](c1ccccc1)c1cn(Cc2ccccc2)nn1)C(C)C,-0.001,-16.7 (active),0.141 (inactive),-1.03 (inactive),-0.571 (inactive),-0.282 (inactive),1.67 (inactive),0.79 (inactive),0.253,-0.516
CCOC(=O)C1=C[C@@H](C(C)(C)C)N(S(=O)(=O)c2ccc(C)cc2)[C@H]1c1ccc(OC)cc1,-0.294,1.9 (inactive),-0.0789 (inactive),-0.0972 (inactive),-0.473 (inactive),1.88 (inactive),0.33 (inactive),-0.27 (inactive),-1.23,-0.149
CC(C)C[C@H]1NC(=O)CNC(=O)[C@@]23C(=O)N[C@@H](Cc4ccccc4)C2[C@H](C)[C@@]2(C)O[C@H]2C3/C=C/C/C=C\CNC1=O (stereo not given in full),-0.657,-0.572 (inactive),0.105 (inactive),-0.341 (inactive),1.11 (inactive),0.0636 (inactive),-0.288 (inactive),-0.141 (inactive),0.293,-0.122
COc1ccc(CCNC(=O)[C@@]2(c3ccc([N+](=O)[O-])cc3)CC(=O)N(C3CCCCC3)[C@@H]2c2ccc(CO)cc2I)cc1,-1.29,0.633 (inactive),-0.949 (inactive),1.45 (inactive),0.14 (inactive),1.86 (inactive),0.359 (inactive),-0.0406 (inactive),-0.593,-0.16
COCCOC(=O)N1C(=O)[C@@]2(c3cc(C#CCCO)ccc31)[C@H](c1ccc(O)cc1)N1[C@H](c3ccccc3)[C@H](c3ccccc3)OC(=O)[C@H]1[C@@H]2C(=O)NC[C@H](O)c1ccccc1,1.63,0.597 (inactive),0.763 (inactive),0.612 (inactive),1.66 (inactive),1.06 (inactive),1.04 (inactive),1.67 (inactive),1.2,0.0256
[N-]=[N+]=NCc1ccccc1[C@H]1OC(c2ccc(OCCCO)cc2)=N[C@@]1(Cc1ccccc1N=[N+]=[N-])C(=O)O,0.539,-4.15 (inactive),0.119 (inactive),-0.862 (inactive),0.535 (inactive),-0.123 (inactive),-0.539 (inactive),-0.779 (inactive),-0.0412,0.166
C=CCNC(=O)[C@H]1[C@@H]2C(=O)O[C@@H](c3ccccc3)[C@@H](c3ccccc3)N2[C@@H](c2ccc(OCCO)cc2)[C@]12C(=O)Nc1ccc(C#Cc3ccc(OC)cc3)cc12,-1.06,2.32 (inactive),-0.512 (inactive),-2.27 (inactive),2.18 (inactive),3.66 (inactive),-0.672 (inactive),-0.995 (inactive),-1.29,1.29
CC(C)C[C@@H]1NC(=O)[C@@H]2C[C@H](C(=O)NCCCCCCNC(=O)CS)[C@H](c3ccc(O)cc3)N2C1=O,0.0799,-0.295 (inactive),-0.471 (inactive),-0.283 (inactive),1.97 (inactive),0.199 (inactive),0.306 (inactive),-0.874 (inactive),-0.898,0.291
COc1ccc(-c2cc3c(c(CCc4ccccc4)n2)[Si](C(C)C)(C(C)C)O[C@H]3c2ccccc2)cn1,-0.166,0.871 (inactive),0.694 (inactive),-0.575 (inactive),0.726 (inactive),0.868 (inactive),-1.19 (inactive),-0.893 (inactive),-0.555,-0.12
C[N+](C)(C)CCCC[C@@H]1NC(=O)[C@H]2C[C@@H](C(=O)O)[C@@H](c3ccc(O)cc3)N2C1=O,0.363,-1.58 (inactive),1.03 (inactive),-0.406 (inactive),0.475 (inactive),-0.944 (inactive),1.38 (inactive),1.57 (inactive),0.925,-0.0595
COC(=O)[C@@]1(Cc2ccc(F)cc2)[C@H]2c3cc(C(=O)N4CCCC4)n(CCc4c[nH]c5cc(F)ccc45)c3C[C@H]2CN1C(=O)c1ccccc1,0.182,1.7 (inactive),-0.0568 (inactive),-0.362 (inactive),-0.815 (inactive),0.335 (inactive),-0.426 (inactive),-0.55 (inactive),-0.162,0.0535
CN(C)CCCCCCNC(=O)[C@@H]1C[C@@H]2C(=O)N[C@@H](CCCC[N+](C)(C)C)C(=O)N2[C@@H]1c1cccc(OCCO)c1,0.473,-0.834 (inactive),0.349 (inactive),-2.9 (inactive),0.0472 (inactive),-1.75 (inactive),1.03 (inactive),1.62 (inactive),-0.0472,0.141
